Data from PubChem BioAssay (NCATS).
Records with an inconclusive call do not appear. Entries that show only a call come without a potency. The source made the active and inactive calls. Calls come from the whole dose curve; as a rule, active = well fitted inhibition curve with a large enough effect; inconclusive = small, poorly fitted or top-dose-only effect; inactive = flat fitted curve, though single readings scatter.

assay: P-glycoprotein substrates identified in KB-8-5-11 adenocarcinoma cell line, qHTS therapeutic library screen (AID 1346987); conditions: KB-8-5-11 (P-gp overexpressing) viability, CellTiter-Glo, 72 h; series mostly up to 44.5 µM; note: nearly all actives have a fitted effect of over 65% in size
Outline: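 P-gp-mediated resistance screen: KB-8-5-11 cells treated 72 h with compounds in dose-response. CellTiter-Glo viability.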
Potency is the fitted concentration of half-maximal effect.

With `CO/N=C(/C(=O)N[C@@H]1C(=O)N2C(C(=O)O)=C(Cn3ccc(=N)n3CCO)CS[C@H]12)c1csc(N)n1` as the compound, how does the Potency read?
Its Potency is “inactive”.

With `COc1cc(O)c([C@@H](CC(=O)N2CC(C)CC(C)C2)c2ccc3c(c2)OCO3)c(OC)c1` (stereo partly specified) as the compound, how does the Potency read?
Its Potency is “inactive”.

Which Potency does the source give for `Cc1c(NC(=O)c2cc(C(N)=O)nc3cc(F)ccc23)c(C(F)(F)F)nn1Cc1ccc(C#N)cc1` here?
Its Potency is “inactive”.

With `CN(C)c1nc(NC2CCC(NCCc3ccc(Br)cc3OC(F)(F)F)CC2)nc2ccccc12` (stereo unspecified) as the compound, how does the Potency read?
The Potency was 4610 nM (active).

For `O=C(O)c1cc2cccc([N+](=O)[O-])c2[nH]1`, which Potency is on record?
The Potency was “inactive”.

With `COC(=O)C[C@H]1C(C)(C)[C@H](OC(C)=O)C2CC3=C4CC(=O)O[C@@H](c5ccoc5)[C@]4(C)CCC3[C@@]1(C)C2=O` (stereo partly specified) as the compound, how does the Potency read?
Its Potency is “inactive”.

For `OC/C=C/c1ccc(O[C@@H]2O[C@H](CO)[C@@H](O)[C@H](O)[C@H]2O)cc1`, which Potency is on record?
Its Potency is “inactive”.

For `OC1CCC(Nc2ncc3nc(Nc4c(F)cc(F)cc4F)n([C@H]4CCOC4)c3n2)CC1` (stereo partly specified), which Potency is on record?
The Potency was “inactive”.

For `COc1c2c(c(C)c3c1C(=O)OC3)O[C@@]1(C)CC(O)C(C(C)(C)O)[C@](C)(CCC(=O)O)[C@H]1C2` (stereo partly specified), which Potency is on record?
The Potency was “inactive”.

Which outcome does the source give for `COC1CC(OC2CCC3(C)C(=CCC4C3C(OC(C)=O)C(OC(=O)/C=C/c3ccccc3)C3(C)C(C(C)O)CCC43O)C2)OC(C)C1OC1CC(OC)C(OC2OC(C)C(OC3OC(CO)C(O)C(O)C3O)C(OC)C2O)C(C)O1` (stereo unspecified) here?
Its outcome is “inactive [at 9.29 µM]”.

For `C[C@H]1O[C@@H](O[C@H]2CC[C@@]3(C)C(CC[C@]4(C)C3CC=C3C5CC(C)(C)CC[C@]5(C(=O)O)CC[C@]34C(=O)O)C2(C)C)[C@H](O)[C@@H](O)[C@@H]1O` (stereo partly specified), which Potency is on record?
Its Potency is “inactive”.

For `COc1ccc(C(=O)C2CCN(CC(=O)N(Cc3nc4c(c(=O)[nH]3)COCC4)CC3CC3)CC2)cc1`, which Potency is on record?
Its Potency is “inactive”.

Which Potency does the source give for `CCCN1CCN(c2ccc(C(=O)NC3(C(=O)NCC#N)CCCCC3)cc2)CC1` here?
The Potency was “inactive”.

With `CC[C@]1(O)CC2CN(CCc3c([nH]c4ccccc34)[C@@](C(=O)OC)(c3cc4c(cc3OC)N(C)[C@H]3[C@@](O)(C(=O)OC)[C@H](OC(C)=O)[C@]5(CC)C=CCN6CC[C@]43[C@@H]65)C2)C1` (stereo partly specified) as the compound, how does the Potency read?
The Potency was 1030 nM (active).

Which Potency does the source give for `COc1ccc2c(OC)c3ccoc3nc2c1OC` here?
The Potency was “inactive”.

With `CC1=CC(=O)CC(C)(C)[C@@]1(O)CC[C@@H](C)O[C@@H]1O[C@H](CO)[C@@H](O)[C@H](O)[C@H]1O` as the compound, how does the Potency read?
Its Potency is “inactive”.
